According to PubChem BioAssay AID1490 (National Center for Advancing Translational Sciences (NCATS), 2009):
“And” between values parts separate entries of the source, which are not always exact repeats. Equal values may be shown once. About 11,000 (3.5%) of roughly 310,000 compounds were called active. Not shown: some 4% with an inconclusive outcome. The list comes from a sample in which actives are over-represented; it also holds similar structures and randomly drawn compounds. Values without a mark were called inactive. The call rests on the fitted dose curve; in most records, active means well fitted inhibition curve with a large enough effect; inconclusive means small, poorly fitted or top-dose-only effect, or another doubt; inactive means no such curve, though single readings can be large or run the other way.

Biological target: 4'-phosphopantetheinyl transferase ffp (Bacillus subtilis) (UniProt Q9F4F7)
Test: qHTS Assay for Inhibitors of Bacillus subtilis Sfp phosphopantetheinyl transferase (PPTase);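 further: the enzyme is Sfp with the accession as filed and its product quenches rhodamine fluorescence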;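 on largest response in the series, negative = inhibition: 0% = enzyme reaction without inhibitor and -100% = no enzyme wells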
Conditions: Biochemical Sfp PPTase activity
Source text: Assay Submitter: Michael Burkart, University of California, San Diego
Screening Center PI: Austin, C.P.
Screening Center: NIH Chemical Genomics Center [NCGC]
The covalent attachment of a phosphopantetheinyl (4'-PP) arm to a variety of synthases and other proteins is a key posttranslational protein modification. The 4'-PP is installed on the proteins post-translationally from coenzyme A (CoA) on a conserved serine residue by action of phosphopantetheinyl transferase (PPTase) enzymes. Phosphopantetheinylation is essential for synthase activity, and removal of the PPTase gene precludes natural product synthesis in microorganisms, or in the case of fatty acid biosynthesis, renders the organism unviable. PPTase enzymes belong to a distinct structural superfamily. Within bacteria, these enzymes are grouped into two classes based upon primary structure, the AcpS-Type and Sfp-Type PPTases.
Sfp-type PPTases, corresponding to an activator of surfactin production in Bacillus subtilis, are responsible for modifying type I polyketide and nonribosomal peptide synthases of prokaryotes. Sfp-type PPTases are responsible for the activation of a variety of pathogen-associated virulence factors. Among these compounds are toxins such as mycolactone from Mycobacterium ulcerans, siderophores such as vibriobactin from Vibrio cholerae or mycobactin from Mycobacterium tuberculosis, as well as the mycolic acids which form the waxy cell wall of Mycobacteria. The biosyntheses of these natural products are considered attractive targets for drug design.
In search of small molecule Sfp-PPTase inhibitors, a fluorescence quenching assay was developed for detection of Bacillus subtilis Sfp-PPTase enzymatic activity in a miniaturized high-throughput format. The consensus ybbr acceptor peptide […] was N-terminally labeled with Black Hole Quencher-2 (BHQ-2) and used in combination with rhodamine-labeled coenzyme A as a co-substrate.
Inhibition of Sfp-PPTase was detected by recording the fluorescence intensity change over a 30-minute reaction period at a 525 nm excitation and 598 nm emission. Reagents were supplied by Michael Burkart and Timothy Foley, University of California at San Diego.
This BioAssay deposition is for validation of the developed Sfp-PPtase assay.
Assay Buffer: 50 mM Hepes-Na pH 7.6, 10 mM MgCl2, 0.01% Nonidet P-40, and 0.01% BSA.
3 uL of Sfp-PPTase enzyme (final concentration 15 nM) and 1 uL of substrate mixture (final concentration for rhodamine-CoA and BHQ-2-YbbR 5 uM and 12.5 uM, respectively) dispensed in columns 1, 2, 5 - 48. Columns 1 and 2 used to generate neutral control (uninhibited reaction)
Three uL of reagents, consisting of buffer (in columns 3 and 4 as negative control) and Sfp-PPTase (in columns 1, 2, 5 - 48) were dispensed into 1,536-well Greiner black solid bottom plate. Compounds (23 nL) were transferred via Kalypsys pintool equipped with 1,536-pin array. The plate was incubated for 15 min at room temperature, followed by the addition of 1 uL substrate to start the reaction. The plate was then centrifuged at 1000 rpm for 15 seconds, and the fluorescence intensity recorded on a ViewLux High-throughput CCD imager (Perkin-Elmer) using standard BODIPY optics (525 nm excitation and 598 nm emission). The plate was then incubated for 30 minutes, and a second read on the ViewLux was performed. The fluorescence intensity difference over the 30-minute period was used to calculate the respective reaction rate for each well.
Potency means the concentration at half of the fitted maximal effect.

Row | SMILES | largest response in the series, negative = inhibition | Potency
1 | Oc1cc2c(cc1O)CN(C(=S)NCCc1ccc(Cl)cc1)CCC2 |  | 56.2 µM (active) and 44.7 µM (active)
2 | CN(C)CCCNC(=O)c1cc(C(=O)Cc2ccc(Cl)cc2)c[nH]1 | 3.87% | 
3 | O=C(Nc1c2c(nn1-c1ccccc1)CS(=O)(=O)C2)C1CCCC1 | 11.4% | 
4 | Cc1ccc(OCC(=O)NC(C)c2ccccc2)cc1C (stereo not drawn) | -3.78% | 
5 | CCOC(=O)COn1c(=O)c(-c2ccc(OCC)cc2)[n+]([O-])c2ccccc21 | 1.13% | 
6 | Cc1noc(C)c1CCC(=O)N1CCCC(CO)(Cc2ccccc2)C1 (stereo not drawn) | -6.98% | 
7 | CCc1c(C)[nH]c(=S)c(C#N)c1C |  | 12.6 µM (active)
8 | COc1ccc(-n2cc(-c3ccccc3)c3c(=S)nc[nH]c32)cc1 | 7.93% | 
9 | CS(=O)(=O)c1ccc(Cl)c(NC(=O)Nc2ccccc2)c1 | 7.87% | 
10 | Cn1c(SCC(=O)N2CCCCC2)nc2c(c1=O)SCC2 | 15.7% | 
11 | CSc1c(SCc2ccccc2)cnn(Cc2ccccc2)c1=O |  | 44.7 µM (active)
12 | COc1ccc(-c2c(C#Cc3ccccc3)c3ccccc3n2C)cc1 | -20.7% | 
13 | N#C/C(=C/c1ccc(-c2ccccc2[N+](=O)[O-])o1)C(=O)NCCN1CCCCC1 | -17.3% | 
14 | CCC(C)[C@H](NC(=O)N1c2ccccc2NC(=O)[C@@H]1C(C)C)C(=O)N[C@@H](Cc1ccccc1)C(=O)O (stereo partly drawn) | 13.4% | 
15 | COC(=O)C1=CN(Cc2ccc(OC)cc2)C=C(C(=O)OC)C1c1ccc(O)c(OC)c1 | -3.15% | 
16 | COC(=O)c1ccc(CN2C(=O)NC(c3ccccc3)(c3ccccc3)C2=O)o1 | 23.7% | 
17 | O=C(CC1SC(=Nc2ccccc2)N(Cc2ccccn2)C1=O)Nc1cccc(Cl)c1 (stereo not drawn) |  | 44.7 µM (active)
18 | Cn1cc(C(=O)c2ccc(Cl)cc2Cl)cc1C(=O)NN | 10.1% | 
19 | O=C(Nc1ccnn1C1CCN(C/C=C/c2ccc(F)cc2)CC1)C1CCCC1 | -2.59% | 
20 | COc1ccc(CNc2ncncc2-c2ccccc2C)c(OC)c1 | -23.8% | 
21 | C=CCSc1nc2c(c(=O)[nH]c(=O)n2C)n1Cc1ccccc1 | 9.86% | 
22 | COC(=O)c1ccc(N2CCOCC2)c(NC(=O)c2ccc(Br)o2)c1 | 6.59% | 
23 | Cc1cccn2cc(-c3cccc(S(=O)(=O)N4CCCCC4)c3)nc12 | -2.13% | 
24 | C#CC(C)(C)NC(=O)c1cnc(-c2ccccc2)nc1-c1ccccc1 | 8.13% | 

Row | SMILES | largest response in the series, negative = inhibition | Potency
25 | COc1ccc2c(c1)O[C@@H](c1ccc3c(c1)OCO3)[C@H](OC(=O)NCc1ccco1)C2=O | 1.2% | 
26 | CCc1c(C)sc(NC(=O)c2ccc(Br)o2)c1C(=O)OC | -4.91% | 
27 | C#CCOc1ccc(/C=C2/C(=O)NN(c3ccccc3)C2=O)cc1OC | 8.7% | 
28 | O=C1NC(=O)C(c2ccc(Cl)cc2)N1 (stereo not drawn) | -0.697% | 
29 | COC(=O)c1ccc2c(=O)n(CCN3CCOCC3)c(SCC(=O)Nc3cccc(OC)c3)nc2c1 | 0.982% | 
30 | COc1ccc(C(=O)CCC(=O)Nc2ccc(Cl)cc2)cc1 | 9.46% | 
31 | Cc1c(C(=O)N2CCCC2)c(S(=O)(=O)NCC(C)c2ccccc2)c(C)n1C (stereo not drawn) | -2.67% | 
32 | CCOCCOC(=O)C(C)Oc1ccc(Oc2ncc(C(F)(F)F)cc2Cl)cc1 (stereo not drawn) | -1.26% | 
33 | Cc1cc(C)c2nc(-c3ccco3)cc(C(=O)O)c2c1 |  | 20 µM (active)
34 | Cc1ccccc1CN1C[C@@H]2C[C@@H](c3cn(C)nc3-c3ccccc3)N3CCC[C@@]23C1=O |  | 3.16 µM (active)
35 | Cc1cc(C)cc(NC(=S)NCCCN2CCOCC2)c1 | 3.01% | 
36 | Cc1ccccc1C(=O)Nc1ccc(N2CCCCCC2)cc1 | -8.31% | 
37 | CCn1c(C)c(C)c2cc(C(=O)N3CCN(c4cccc(C)c4C)CC3)ccc21 | -24.3% | 
38 | CCC(=O)N(Cc1cc2cc(OC)ccc2[nH]c1=O)c1ccccc1C | 6.41% | 
39 | CCOC(=O)c1csc(NC(=O)Nc2cccc(OC)c2)n1 | 7.72% | 
40 | O=C(O)CSc1nnc(-c2ccc3c(c2)OCO3)n1-c1ccccc1 | 30.8% | 
41 | Cc1ccccc1NC(=O)Cn1cc(C(=O)C2CC2)c2ccccc21 | 16.6% | 
42 | Cc1cc(=O)[nH]c(=S)[nH]1 |  | 31.6 µM (active)
43 | O=C(Oc1ccccc1C(=S)N1CCCCC1)c1cc([N+](=O)[O-])cc([N+](=O)[O-])c1 |  | 31.6 µM (active)
44 | C=CCn1c(SCC(=O)NCC2CCCO2)nc2sc(C)c(C)c2c1=O (stereo not drawn) | 13.7% | 
45 | CC(C)[C@@H](OCc1ccccc1)[C@H](C)/C=N\OC[C@@H](C)[C@H](OCc1ccccc1)C(C)C | 6.88% | 
46 | FC(F)(F)c1cccc(Nc2ncnc3ccccc23)c1 | 5.92% | 
47 | CCOc1ccc(C(=O)CCN2CCOCC2)cc1 | -10.8% | 
48 | Cc1ccc(C(=O)CSc2ccccc2C(=O)O)cc1 | 13.7% | 

Row | SMILES | largest response in the series, negative = inhibition | Potency
49 | CCOC(=O)C1(Cc2ccccc2C)CCCN(C(=O)CN2C(=O)CSC2=O)C1 (stereo not drawn) | 3.9% | 
50 | C/C(CC(=O)NC(C)c1ccccc1)=N\NC(N)=S (stereo not drawn) |  | 79.4 µM (active)
51 | CC(=O)N1Cc2ccccc2CC1C(=O)O (stereo not drawn) | 6.16% | 
52 | O=C(c1ccc(Br)o1)N1CCN(CCOc2ccccc2)CC1 | 15.3% | 
53 | CN(C)c1ccc(NC(=O)CN2C3CCCC2CC(NC(=O)c2ccccc2)C3)cc1 (stereo not drawn) | -10% | 
54 | O=Cc1c(Nc2ccccc2Cl)nc2ccccn2c1=O |  | 31.6 µM (active)
55 | CCC(=O)Nc1nc(C)c(C(=O)Nc2cccc(Cl)c2)s1 | 8.26% | 
56 | CCOC(=O)c1c(C)nc(-c2ccccc2)nc1NC(=O)C(C)C | -3.48% | 
57 | COC(=O)c1ccc(NC(=O)CSc2nnc(CNc3ccc(OC)cc3)n2C)cc1 | 7.16% | 
58 | COC(=O)[C@@]1(Cc2ccc(F)cc2)[C@H]2c3cc(C(=O)N(C)C)n(CCc4c[nH]c5ccc(OC)cc45)c3C[C@H]2CN1C(=O)c1ccccc1 | 0.76% | 
59 | COc1ccc(CCNC(=O)CCCCCNC(=O)N2CCn3c2nc2ccccc23)cc1OC | 4.84% | 
60 | O=C(NNC(=S)NCCCN1CCOCC1)c1ccncc1 |  | 28.2 µM (active)
61 | O=C(O)c1ccc(/C=C2\SC(=S)N(NC(=O)c3ccc(Br)cc3)C2=O)cc1 | -5.87% | 
62 | CCCCOc1ccc(C(C)(O)CCN2CCOCC2)cc1 (stereo not drawn) | 6.22% | 
63 | COc1ccc2cc1Oc1ccc(cc1)C[C@H]1c3cc(c(OC)cc3CCN1C)Oc1c(O)c(OC)cc3c1[C@H](C2)N(C)CC3 | 1.93% | 
64 | CC(=O)Nc1ccc(S(=O)(=O)NC2Cc3ccccc3C2)cc1 | 10.7% | 
65 | CCOc1cccc(-c2nnc(SCC(=O)NC3CC3)n2C)c1 | 3.79% | 
66 | CCCCOC(=O)Cn1c(=N)n(CCN(CC)CC)c2ccccc21 | 8.57% | 
67 | Cc1cc(NCc2cccnc2)no1 | 1.54% | 
68 | COc1ccc(C(=O)Nc2cc(C)c(NC(=O)c3ccccc3OC)cn2)cc1 | -0.964% | 
69 | COc1cc(Cl)ccc1OCc1cc(C(=O)N(C)CCc2c(C)n[nH]c2C)no1 | 11.4% | 
70 | Cc1ccc(C(=O)Nc2cccc3ncccc23)cc1[N+](=O)[O-] | 9.98% | 
71 | Cc1ccc(CSCCNC(=O)CN(c2ccc(F)cc2)S(C)(=O)=O)cc1 | 7.19% | 
72 | NNC(=O)c1nnn(-c2nonc2N)c1CN1CCCC1 | 14.1% | 

Row | SMILES | largest response in the series, negative = inhibition | Potency
73 | CCN1CCN(c2ccc(S(=O)(=O)N3CCCCC3)cc2NC(=O)Cc2c(Cl)cccc2Cl)CC1 | -8.91% | 
74 | O=C(CSc1ccc(-c2ccco2)nn1)Nc1cccc(F)c1 |  | 15.8 µM (active)
75 | C=CCn1c(CNC(=O)c2ccco2)nnc1SCC(=O)c1ccc(OC)cc1 | 17.3% | 
76 | CNC(=O)C(=O)N/N=C/c1ccccn1 |  | 79.4 µM (active)
77 | O=C(NCc1ccccn1)[C@]1(C(F)(F)F)C[C@H](CCc2ccccc2)CCCO1 | -24.4% | 
78 | O=Cc1cn(-c2ccccc2)nc1-c1ccccn1 | 19.4% | 
79 | Cc1cccc(-c2nc3ccc(C(=O)NCCN4CCN(C)CC4)cc3nc2-c2cccc(C)c2)c1 |  | 50.1 µM (active)
80 | CCCCc1nnc(NC(=O)CS(=O)(=O)Cc2ccccc2)s1 | 8.57% | 
81 | CCn1c2ccc(F)cc2c2nnc(SCCN3CCOCC3)nc21 | -2.54% | 
82 | Cc1nnc(N/N=C/C2CC=CCC2)[nH]c1=O (stereo not drawn) |  | 79.4 µM (active)
83 | COc1ccc(N(C(=O)c2snc(C(N)=O)c2N)C(C(=O)NC2CCCC2)c2ccc(C)o2)c(OC)c1 (stereo not drawn) | -2.29% | 
84 | CC(=O)Nc1c2c(nn1-c1cccc(C)c1)CSC2 | 15.2% | 
85 | Cc1ccc(C(=O)NNC(=O)c2cc3cc4ccccc4nc3s2)cc1 | -2.23% | 
86 | CN(c1ccccc1)c1ccc(/C=c2\s/c(=C(/C#N)C(=O)C(C)(C)C)n(Cc3ccco3)c2=O)cc1 | -21.7% | 
87 | C/C(=N\Nc1ccc(S(N)(=O)=O)cc1[N+](=O)[O-])c1cccs1 | 0.687% | 
88 | CCN(CC)S(=O)(=O)c1cc([N+](=O)[O-])ccc1NNC(=O)Nc1ccccc1 |  | 56.2 µM (active)
89 | CC1(C)C2CCC1(CS(=O)(=O)NCCc1c[nH]c3ccccc13)C(=O)C2 (stereo not drawn) | 3.13% | 
90 | COc1cccc(CCNC(=O)c2cccc(NC(=O)C3=C(C)OCCS3)c2)c1 | 3.98% | 
91 | O=C(c1ccc(F)cc1)N1CCCC(C(=O)N2CCCCC2)C1 (stereo not drawn) | 1.26% | 
92 | O=C1C(c2ccccn2)=[N+]([O-])c2ccccc21 |  | 56.2 µM (active)
93 | O=S(=O)(NCCc1ccc(Cl)cc1)c1cccs1 | 7.54% | 
